± gives the standard deviation.

The subject of the first assay is RAW-Dual (murine macrophage reporter line). Kind of assay: NF-kB reporter (SEAP) activity fold change vs agonist alone; higher = enhanced NF-kB activity. The conditions noted are these: modulator concentration 10 µM; agonist: CpG ODN 1826 0.5 ug/mL. Put shortly:
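Compound reached 10 μM final in each well by pin transfer, onto RAW-Dual murine macrophage reporter cells seeded at 50 000 per well in 384-well plates. After 1 hour at 37 °C, the cells were stimulated overnight with a PRR agonist. SEAP in the supernatant was read with QUANTI-Blue at 620 nm absorbance for NF-κB, and Lucia luciferase was read with QUANTI-Luc luminescence for IRF. Each signal was turned into fold change against the mean agonist-only control on the same plate, and two replicate plates were averaged with propagated errors.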
For `NC(=O)Cn1c(Cc2ccccc2Cl)nc2ccccc21`, the NF-kB reporter is 0.97 ± 0.061.
As to `CC(=O)CC(c1ccccc1)c1c(OC(C)=O)c2ccccc2oc1=O` (stereo not given), the NF-kB reporter came to 0.865 ± 0.059.
Same read-out and setting: the result for `CCC1(C)CC(=O)NC(=O)C1` reads 0.907 ± 0.15.
Regarding `CN1C(=O)NC(=O)C(=Cc2ccc([N+](=O)[O-])s2)C1=O`, the NF-kB reporter was found to be 1.12 ± 0.12.
Same read-out and setting: the result for `CC(C(O)c1ccccc1)N(C)C` (stereo not given) reads 0.96 ± 0.084.
On to `Cc1c(NC=C2C(=O)NC(=O)NC2=O)c(=O)n(-c2ccccc2)n1C`, for which the NF-kB reporter stood at 0.967 ± 0.077.
With `CCC1(c2c[nH]cn2)Cc2ccccc2C1.Cl`, the NF-kB reporter turned out to be 0.752 ± 0.1.
`CC(=O)OC1CN2CCC1CC2.Cl` (stereo not given): the NF-kB reporter came out at 0.984 ± 0.35.
Take `COc1ccc(CN2CCNCC2)c(OC)c1OC.Cl.Cl`: the NF-kB reporter is 1.26 ± 0.18.
Still for that read-out and setting: in the case of `CCOc1cc(C=C2N=C(c3cccc(C)c3)OC2=O)ccc1OC(=O)Cc1ccccc1` it was 0.858 ± 0.069; in that of `CCCCCn1c(=O)c(C(=O)NCc2cccnc2)c(O)c2ccccc21`, 1.13 ± 0.086.
Turning to `CN1CC(CNC(=O)OCc2ccccc2)CC2c3cccc4c3c(cn4C)CC21` (stereo not given), the NF-kB reporter turned out to be 1.02 ± 0.065.
For the molecule `CCNc1nc(Cl)nc(NC(C)C)n1`, the NF-kB reporter was determined as 1.25 ± 0.097.
For `ClC(Cl)=C(c1ccc(Cl)cc1)c1ccc(Cl)cc1`, the NF-kB reporter amounted to 1.14 ± 0.36.
Turning to `CC(=O)Oc1ccc(C=Cc2cc(OC(C)=O)cc(OC(C)=O)c2)cc1`, the NF-kB reporter stood at 1.12 ± 0.069.
On to `COc1ccc2c(c1O)-c1c(OC)c(OC)cc3c1C(C2)N(C)CC3` (stereo not given), for which the NF-kB reporter is 0.618 ± 0.051.
With `Cc1cccc(-n2c(C)nc3ccccc3c2=O)n1`, the NF-kB reporter was determined as 0.88 ± 0.052.
Still for that read-out and setting: in the case of `O=C1NC(=O)C(=Cc2cccn2-c2ccc(Br)cc2)C(=O)N1` it was 1.09 ± 0.09.
For `COc1cc(CNCCc2c[nH]c3ccccc23)cc(OC)c1O`, the NF-kB reporter was 0.642 ± 0.052.

The same assay, now with this note: modulator concentration 10 µM; agonist: LPS 0.1 ug/mL.
For `COC12CC(COC(=O)c3cncc(Br)c3)CN(C)C1Cc1cn(C)c3cccc2c13` (stereo not given), the NF-kB reporter came out at 1.01 ± 0.078.
In the case of `CCOC(=O)c1ccccc1-c1ccc(C=C2C(=O)NC(=O)N(c3ccccc3C)C2=O)o1`, the NF-kB reporter turned out to be 0.444 ± 0.025.
Turning to `c1cc2c(cc1C1OCC3C(c4ccc5c(c4)OCO5)OCC13)OCO2` (stereo not given), the NF-kB reporter was 1.16 ± 0.058.
With `CCN(CC)CCNC(=O)C(O)(c1ccccc1)c1ccccc1`, the NF-kB reporter stood at 0.937 ± 0.066.
With `COc1cc2c(cc1OC)C1CC(=O)C(CC(C)C)CN1CC2` (stereo not given), the NF-kB reporter was 1.04 ± 0.076.
Same read-out and setting: in the case of `O=C1CCC(=O)N1C1CC2CCC(C1)N2C(=O)Cc1cccc2ccccc12` (stereo not given) it was 1.12 ± 0.099; in that of `CCOc1cc(C=C2C(=O)NC(=O)NC2=O)ccc1OCc1c(Cl)cccc1Cl`, 1.01 ± 0.07; in that of `CCC1(O)C(=O)OCc2c1cc1n(c2=O)Cc2cc3ccccc3nc2-1` (stereo not given), 0.912 ± 0.069.
For the molecule `CCC1(c2cccc(O)c2)CCCCN(C)C1.Cl` (stereo not given), the NF-kB reporter was 0.99 ± 0.054.
As to `CC(C)c1ccc2c(c1O)CCC1C3=C(CCC21C)C(=O)OC3` (stereo not given), the NF-kB reporter is 0.815 ± 0.11.
On to `COc1cc(OC)c(OC)cc1C=O`, for which the NF-kB reporter amounted to 1.04 ± 0.082.
Consider `COc1ccc(CCNCc2ccc3ccccc3c2)cc1OC`, for which the NF-kB reporter was 0.762 ± 0.058.
For `COC(=O)COc1ccc(C=C2C(=O)NC(=S)N(c3cccc(Cl)c3Cl)C2=O)cc1OC`, the NF-kB reporter was found to be 1.04 ± 0.086.
In the case of `CC(C)N(CCC(C(N)=O)(c1ccccc1)c1ccccn1)C(C)C` (stereo not given), the NF-kB reporter is 0.945 ± 0.09.
For the molecule `COc1ccc(CNCCc2c[nH]c3ccccc23)c(OC)c1C`, the NF-kB reporter was determined as 0.924 ± 0.076.
Turning to `CCOC(=O)Nc1ccc(NCc2ccc(F)cc2)cc1N`, the NF-kB reporter was determined as 1.09 ± 0.086.
As for `O=Cc1cn(Cc2cccc3ccccc23)c2ccccc12`, the NF-kB reporter was determined as 1.01 ± 0.11.
`C1CCc2nnnn2CC1` [Prestw-162]: the NF-kB reporter was 0.966 ± 0.18.
Regarding `O=C(O)COc1cc(Cl)c(Cl)cc1Cl`, the NF-kB reporter amounted to 0.836 ± 0.11.
As to `NC(=O)Cn1c(Cc2ccccc2Cl)nc2ccccc21`, the NF-kB reporter is 0.84 ± 0.074.
On to `CC(=O)CC(c1ccccc1)c1c(OC(C)=O)c2ccccc2oc1=O` (stereo not given), for which the NF-kB reporter amounted to 0.925 ± 0.11.
Regarding `CCC1(C)CC(=O)NC(=O)C1`, the NF-kB reporter was found to be 0.842 ± 0.14.
Still for that read-out and setting: in the case of `CN1C(=O)NC(=O)C(=Cc2ccc([N+](=O)[O-])s2)C1=O` it was 1.08 ± 0.07; in that of `CC(C(O)c1ccccc1)N(C)C` (stereo not given), 0.883 ± 0.065; in that of `Cc1c(NC=C2C(=O)NC(=O)NC2=O)c(=O)n(-c2ccccc2)n1C`, 1.08 ± 0.074.
As for `CCC1(c2c[nH]cn2)Cc2ccccc2C1.Cl`, the NF-kB reporter was 1.11 ± 0.082.
Same read-out and setting: in the case of `CC(=O)OC1CN2CCC1CC2.Cl` (stereo not given) it was 0.984 ± 0.12; in that of `COc1ccc(CN2CCNCC2)c(OC)c1OC.Cl.Cl`, 1.06 ± 0.16; in that of `CCOc1cc(C=C2N=C(c3cccc(C)c3)OC2=O)ccc1OC(=O)Cc1ccccc1`, 0.959 ± 0.081.
Regarding `CCCCCn1c(=O)c(C(=O)NCc2cccnc2)c(O)c2ccccc21`, the NF-kB reporter amounted to 1.25 ± 0.085.
For the molecule `CN1CC(CNC(=O)OCc2ccccc2)CC2c3cccc4c3c(cn4C)CC21` (stereo not given), the NF-kB reporter was 0.966 ± 0.11.
Turning to `CCNc1nc(Cl)nc(NC(C)C)n1`, the NF-kB reporter was 0.873 ± 0.082.
For the molecule `ClC(Cl)=C(c1ccc(Cl)cc1)c1ccc(Cl)cc1`, the NF-kB reporter was 1.03 ± 0.068.
Still for that read-out and setting: in the case of `CC(=O)Oc1ccc(C=Cc2cc(OC(C)=O)cc(OC(C)=O)c2)cc1` it was 1.15 ± 0.073.
On the same count and under the same terms, the result for `COc1ccc2c(c1O)-c1c(OC)c(OC)cc3c1C(C2)N(C)CC3` (stereo not given) reads 0.905 ± 0.088.
The same measure, in the same setting: the result for `Cc1cccc(-n2c(C)nc3ccccc3c2=O)n1` reads 0.827 ± 0.1.
For the molecule `O=C1NC(=O)C(=Cc2cccn2-c2ccc(Br)cc2)C(=O)N1`, the NF-kB reporter turned out to be 0.758 ± 0.06.
Take `COc1cc(CNCCc2c[nH]c3ccccc23)cc(OC)c1O`: the NF-kB reporter was 0.811 ± 0.12.

The assay is the same for the next values; noted with them: modulator concentration 10 µM; agonist: MPLA […].
`COC12CC(COC(=O)c3cncc(Br)c3)CN(C)C1Cc1cn(C)c3cccc2c13` (stereo not given): the NF-kB reporter was found to be 1.03 ± 0.13.
For the molecule `CCOC(=O)c1ccccc1-c1ccc(C=C2C(=O)NC(=O)N(c3ccccc3C)C2=O)o1`, the NF-kB reporter worked out at 0.358 ± 0.051.
For the molecule `c1cc2c(cc1C1OCC3C(c4ccc5c(c4)OCO5)OCC13)OCO2` (stereo not given), the NF-kB reporter was 1.1 ± 0.082.
Turning to `CCN(CC)CCNC(=O)C(O)(c1ccccc1)c1ccccc1`, the NF-kB reporter was 0.964 ± 0.038.
`COc1cc2c(cc1OC)C1CC(=O)C(CC(C)C)CN1CC2` (stereo not given): the NF-kB reporter came out at 0.986 ± 0.045.
Take `O=C1CCC(=O)N1C1CC2CCC(C1)N2C(=O)Cc1cccc2ccccc12` (stereo not given): the NF-kB reporter came to 0.913 ± 0.11.
For `CCOc1cc(C=C2C(=O)NC(=O)NC2=O)ccc1OCc1c(Cl)cccc1Cl`, the NF-kB reporter was determined as 0.938 ± 0.11.
The same measure, in the same setting: in the case of `CCC1(O)C(=O)OCc2c1cc1n(c2=O)Cc2cc3ccccc3nc2-1` (stereo not given) it was 0.889 ± 0.092.
Turning to `CCC1(c2cccc(O)c2)CCCCN(C)C1.Cl` (stereo not given), the NF-kB reporter is 1 ± 0.047.
The same measure, in the same setting: the result for `CC(C)c1ccc2c(c1O)CCC1C3=C(CCC21C)C(=O)OC3` (stereo not given) reads 0.986 ± 0.093.
For `COc1cc(OC)c(OC)cc1C=O`, the NF-kB reporter was 1.02 ± 0.067.
Still for that read-out and setting: in the case of `COc1ccc(CCNCc2ccc3ccccc3c2)cc1OC` it was 0.849 ± 0.08; in that of `COC(=O)COc1ccc(C=C2C(=O)NC(=S)N(c3cccc(Cl)c3Cl)C2=O)cc1OC`, 0.932 ± 0.063; in that of `CC(C)N(CCC(C(N)=O)(c1ccccc1)c1ccccn1)C(C)C` (stereo not given), 0.99 ± 0.067.
As to `COc1ccc(CNCCc2c[nH]c3ccccc23)c(OC)c1C`, the NF-kB reporter worked out at 2.6 ± 0.15.
The same measure, in the same setting: in the case of `CCOC(=O)Nc1ccc(NCc2ccc(F)cc2)cc1N` it was 0.936 ± 0.051.
Still for that read-out and setting: the result for `O=Cc1cn(Cc2cccc3ccccc23)c2ccccc12` reads 1.16 ± 0.12.
With `C1CCc2nnnn2CC1` [Prestw-162], the NF-kB reporter was found to be 1.03 ± 0.1.
On the same count and under the same terms, the result for `O=C(O)COc1cc(Cl)c(Cl)cc1Cl` reads 0.995 ± 0.093; that for `NC(=O)Cn1c(Cc2ccccc2Cl)nc2ccccc21`, 0.912 ± 0.031.
`CC(=O)CC(c1ccccc1)c1c(OC(C)=O)c2ccccc2oc1=O` (stereo not given): the NF-kB reporter turned out to be 0.779 ± 0.1.
Turning to `CCC1(C)CC(=O)NC(=O)C1`, the NF-kB reporter turned out to be 0.941 ± 0.054.
For the molecule `CN1C(=O)NC(=O)C(=Cc2ccc([N+](=O)[O-])s2)C1=O`, the NF-kB reporter amounted to 1.05 ± 0.036.
`CC(C(O)c1ccccc1)N(C)C` (stereo not given): the NF-kB reporter worked out at 0.955 ± 0.091.
Turning to `Cc1c(NC=C2C(=O)NC(=O)NC2=O)c(=O)n(-c2ccccc2)n1C`, the NF-kB reporter came to 0.957 ± 0.06.
With `CCC1(c2c[nH]cn2)Cc2ccccc2C1.Cl`, the NF-kB reporter amounted to 0.863 ± 0.05.
For the molecule `CC(=O)OC1CN2CCC1CC2.Cl` (stereo not given), the NF-kB reporter stood at 0.971 ± 0.061.
With `COc1ccc(CN2CCNCC2)c(OC)c1OC.Cl.Cl`, the NF-kB reporter stood at 1.45 ± 0.53.
On the same count and under the same terms, in the case of `CCOc1cc(C=C2N=C(c3cccc(C)c3)OC2=O)ccc1OC(=O)Cc1ccccc1` it was 0.914 ± 0.057.
`CCCCCn1c(=O)c(C(=O)NCc2cccnc2)c(O)c2ccccc21`: the NF-kB reporter came to 0.997 ± 0.062.
As to `CN1CC(CNC(=O)OCc2ccccc2)CC2c3cccc4c3c(cn4C)CC21` (stereo not given), the NF-kB reporter amounted to 0.963 ± 0.08.
On the same count and under the same terms, the result for `CCNc1nc(Cl)nc(NC(C)C)n1` reads 1.01 ± 0.094.
With `ClC(Cl)=C(c1ccc(Cl)cc1)c1ccc(Cl)cc1`, the NF-kB reporter was 1.07 ± 0.11.
As for `CC(=O)Oc1ccc(C=Cc2cc(OC(C)=O)cc(OC(C)=O)c2)cc1`, the NF-kB reporter was determined as 1.12 ± 0.092.
As for `COc1ccc2c(c1O)-c1c(OC)c(OC)cc3c1C(C2)N(C)CC3` (stereo not given), the NF-kB reporter turned out to be 1.1 ± 0.1.
Same read-out and setting: the result for `Cc1cccc(-n2c(C)nc3ccccc3c2=O)n1` reads 0.949 ± 0.039.
On to `O=C1NC(=O)C(=Cc2cccn2-c2ccc(Br)cc2)C(=O)N1`, for which the NF-kB reporter was determined as 1.08 ± 0.04.
On the same count and under the same terms, in the case of `COc1cc(CNCCc2c[nH]c3ccccc23)cc(OC)c1O` it was 1.04 ± 0.096.

For the origin of these results see the supplement of paper PMC10646978.
